mHTT CaM bind: mHTT-calmodulin interaction abrogation | P42858 | AlphaScreen His-mHTT/GST-CaM binding, luminescence | inhibition, % at 15 µM | 190,000 compounds, 3.6% hits | AID 1671202;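 further: 0% = both proteins with DMSO and 100% = one protein alone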
Pf apPOL inh: Pf-apPOL DNA polymerase inhibition. Recombinant Pf-apPOL, molecular beacon fluorescence, 1.5 h. inhibition, % at 10 µM. 210,000 compounds, 0.25% hits. AID 1794808
An asterisk follows results filed as active; x = not tested or not shown. Most compounds without a hit are left out; they make up all but 3.6% or so of the library. No stated cut-off is given here; in the data, active means inhibition above about 50%; inactive means the rest.

SMILES | mHTT CaM bind | Pf apPOL inh
O=C(Nc1cccc(-c2ccc3nnc(-c4cccnc4)n3n2)c1)c1ccc(F)cc1F | 80* | -3
Fc1cc(F)c(C2SCCN2C(=S)NCCc2ccccc2)c(F)c1 (centres undefined) | 59* | x
N#Cc1c(-c2ccccc2)cc(-c2ccc(F)cc2)nc1F | 0 | x
O=C(N1CCN(c2nc(CN3CCOCC3)cs2)CC1)C1(c2ccccc2)CC1 | 9 | -3
O=C(Nc1cccc2c1C(=O)c1ccccc1C2=O)c1ccc(Cl)s1 | 0 | 1
Cc1ccc(-n2nc3c(c2NC(=O)c2ccco2)CSC3)cc1 | 33 | -4
O=C(Nc1ccc(F)c(Cl)c1)N1CCOc2ccccc21 | -5 | -10
COc1cc(C2C(C#N)=C(N)Oc3n[nH]c(-c4cccs4)c32)cc(OC)c1O (centres undefined) | 19 | 7
CC1C[N+](C)(CC(O)COc2ccc(C(C)(C)CC(C)(C)C)cc2)CC(C)O1 (centres undefined) | 52* | -2
O=c1c2cn[nH]c2nc(SCc2cccc([N+](=O)[O-])c2)n1-c1ccc(Cl)cc1 | 33 | -5
CCOc1ccccc1NC(=O)c1ccc(F)c(S(=O)(=O)N2CC(C)CC(C)C2)c1 (centres undefined) | 0 | -7
N#CC1=C(N)Oc2n[nH]c(-c3ccccc3)c2C12C(=O)Nc1ccccc12 (centres undefined) | 3 | -2
COc1ccc(N2CCN(CC(O)COc3ccc(Cl)c(C)c3)CC2)cc1 (centres undefined) | 83* | -1
Cc1[nH]nc2c1C(=O)CC(c1ccc(F)cc1)C2 (centres undefined) | -6 | 5
CSc1cccc(NC(=O)N2CCC(c3cc(N)on3)CC2)c1 | -1 | -4
Cc1[nH]n(-c2ccccc2)c(=O)c1/C=C(\C#N)c1nc2ccccc2s1 | 14 | -1
COc1cc(C(=O)Nc2cc(-c3nc4ncccc4o3)ccc2C)cc(OC)c1OC | 11 | -4
O=[N+]([O-])c1ccc(Cl)c(S(=O)(=O)Nc2ccc3oc4c(c3c2)CCCC4)c1 | 68* | 22
COc1ccc(Br)cc1C1NC(C(=O)O)CS1 (centres undefined) | 16 | -8
CN(CCCNC(=O)C1(n2cccc2)CCCCC1)Cc1ccccc1 | 27 | -16
O=C(Nc1ccc([N+](=O)[O-])cc1)c1ncn[nH]1 | 88* | -3
COc1ccc(Cl)cc1NC(=O)c1c(NCc2cccnc2)sc2c1CCC(C)C2 (centres undefined) | 78* | -19
COc1ccc(OC)c(N2CCN(Cc3ccc(F)cc3)C(C)C2=O)c1 (centres undefined) | 74* | 4
COc1ccc(OC)c(NC(=O)c2c(N)sc3c2CCCCC3)c1 | 64* | -4
CC(C)c1ccc(/C=C2\C(=O)Nc3ccc(Br)cc32)cc1 | 19 | 0
SMILES | mHTT CaM bind | Pf apPOL inh
CCCn1ccc2oc(C)c(C(=O)N3CCN(c4ccccc4)CC3)c2c1=O | 29 | 1
COCOCCn1cc(CN2CCS(=O)(=O)N(Cc3ccc(-c4ccc(Cl)cc4)cc3)C(C(C)C)C2=O)nn1 (centres undefined) | 42 | -29
COc1cccc(/C=C2\N=C(c3ccc(Cl)cc3Cl)OC2=O)c1 | 7 | -3
CCCn1ncc(N2CCC(C(=O)Nc3ccc(OC)cc3OC)CC2)cc1=O | 20 | -2
CCC1=NN(C(=O)c2cccc(C)c2O)C(O)(c2ccc(Br)cc2)C1 (centres undefined) | 87* | -4
O=S(=O)(c1ccc2[nH]c3c(c2c1)CCCCC3)N1CCCCC1 | 76* | -2
O=C(CCn1ccc(=O)[nH]c1=O)N1CCC(COCc2ccccc2)CC1 | -4 | 3
O=C(C(=NN=Cc1ccc2c(c1)OCO2)c1ccccc1)c1ccccc1 | x | 1
Cc1ccc(C2=NNC3(S2)C(=O)Nc2ccccc23)cc1 (centres undefined) | 99* | 1
COc1ccc(Cn2c(C(=O)NC3CC3)cc3sccc32)cc1 | 18 | -23
CCCC(=O)NC(c1ccc(OC)cc1)c1ccc2cccnc2c1O (centres undefined) | 100* | -3
O=c1[nH]c2ccc(Cl)cc2c(-c2ccccc2)c1N1CCN(Cc2ccc3c(c2)OCO3)CC1 | 100* | -2
CCOc1cc(C=O)c(Br)cc1OCc1ccccc1 | -5 | 6
COc1ccc(O)c(C=Nc2sc3c(c2C#N)CCCC3)c1 | 9 | 1
O=C1NCCc2c1[nH]c1ccc(C#Cc3ccccc3)cc21 | 97* | -31
Cc1ccc(CN2CCCn3nc(C(=O)NCc4ccccc4)cc3C2=O)cc1 | -8 | -2
COc1ccccc1-c1nc(C2CCN(C(=O)c3ccc(F)c(Cl)c3)CC2)no1 | 92* | -2
O=C1C(Nc2ccc(Cl)cc2)=C(n2nnc3ccccc32)C(=O)c2ccccc21 | 18 | -3
CCc1ccccc1NC(=O)C1CC(=O)N(CCc2c[nH]c3ccc(F)cc23)C1 (centres undefined) | 6 | -3
N#Cc1ccc(CN2CCCC(c3nc(-c4cccnc4)n[nH]3)C2)cc1 (centres undefined) | -12 | 6
O=C(CSc1nnc(-c2ccco2)c(-c2ccco2)n1)N1CCc2ccccc2C1 | 93* | 1
COc1ccc(-c2nc3cccnc3n2C2CCN(C(=O)Nc3cccc(OC)c3)C2)cc1 (centres undefined) | 46 | -8
CCC(=O)NC(c1ccccc1)c1ccc2cccnc2c1O (centres undefined) | 100* | 0
CC(C)OCCCNC(=O)C1CCN(c2ncnc3c2nc2n3CCCCC2)CC1 | -4 | 8
CCC(C)NC(=O)c1ccn2c(-c3ccccc3Br)nnc2c1 (centres undefined) | 6 | -1
SMILES | mHTT CaM bind | Pf apPOL inh
CCC1CCC(N2CCN(c3ncccn3)CC2)CC1 (centres undefined) | -6 | -4
CCOC(=O)Cc1csc(NC(=O)c2ccc(=O)n(Cc3cccc(F)c3)n2)n1 | 0 | -11
CCCC(NS(=O)(=O)c1ccccc1)C(=O)O (centres undefined) | -1 | 10
O=C(Cn1nnc2ccccc21)c1ccc([N+](=O)[O-])cc1 | 5 | 2
CC(C)N(C(=O)c1ccccc1F)C(C)C | 82* | -6
CC(C)C1C(=O)N(Cc2cn(CCC3OCCCO3)nn2)CCS(=O)(=O)N1Cc1ccc(-c2ccc(F)cc2)cc1 (centres undefined) | 70* | -1
COc1cc(OC)c(-c2nc(-c3ccsc3)c(-c3ccccc3)[nH]2)cc1OC | 68* | -1
COCCc1nc(C2CCCN2)n[nH]1 (centres undefined) | 2 | -7
O=C(CSCc1ccccc1)NCc1cc(-c2ccc(F)cc2F)on1 | -10 | -2
Cc1ccc(CCNC(=O)C2CCN(c3nc4ccc(C)cc4[nH]3)CC2)cc1 | 1 | -13
O=C(Nc1cccc(-c2cnco2)c1)C1COc2ccccc2O1 (centres undefined) | x | -5
Cc1nc2c(C(=O)NCc3ccccc3Cl)c[nH]n2c(=O)c1Cl | 13 | -13
NC(=O)c1oc2ccccc2c1NC(=O)C1c2ccccc2Oc2ccccc21 | -3 | 7
CN1CCN(C(CNC(=O)Cc2cccc3ccccc23)c2ccsc2)CC1 (centres undefined) | -12 | -12
Cc1c(C)n(C)c2ccc(C(=O)Nc3cccnc3Cl)cc12 | 14 | -9
COc1ccccc1-c1cc(=O)c2cc(NC(=O)c3cc(OC)c(OC)c(OC)c3)ccc2o1 | 14 | 2
Cc1[nH]c2ccccc2c1C(=O)CN1CCCC1 | 59* | 0
CCCCc1nc2c(=O)n(C)c3ccccc3c2o1 | 1 | -74
